Measured values as given in the supplement of paper PMC10849652.
Targets with a hit are over-represented here; the source holds about 7,900 in all. About 0.6% of all pairs of compound and target were hits.

Key:
Assay in all cases: log2 fold change, soluble protein after heating vs DMSO (PISA); higher = thermal stabilisation; K562 cells, 10 uM, 30 min; active = over 0.2 and 3.5 SD of the protein, either way, in both replicates (recomputed)
ibrutinib = compound: C=CC(=O)N1CCC[C@@H](n2nc(-c3ccc(Oc4ccccc4)cc3)c3c(N)ncnc32)C1 [ibrutinib]
Summary of the method: (§1)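 K562 cells at 2×10^6 cells/mL were treated for 30 min with 10 μM compound, and aliquots were heated for 3 min over 48°C-58°C before pooling. Extraction used PBS with 0.5% NP-40 at 4°C, and soluble protein was the supernatant after 21,000xg for 90 min, measured by TMTpro 16plex LC-MS/MS with channel sums equalised. Thermal stability values, relative to control samples and from duplicates, are log2 fold changes.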

[1] = compound: CC(=O)c1cnc2ccc(-c3cc(Cl)c(O)c(Cl)c3)nc2c1N[C@H]1CC[C@H](CN(C)C)CC1
Summary of the method: as §1

[2] = compound: CC(C)(O)CC(=O)NCCn1ccc2ncnc(Nc3ccc(Oc4cccc(C(F)(F)F)c4)c(Cl)c3)c21
Summary of the method: as §1

[3] = compound: CC(C)C1=C2N=C(C=C(N2N=C1)NCC3=CC=CC=C3)NCCCCCCN
Summary of the method: as §1

[4] = compound: CC1=C(C2=C(C=C1)C(=O)C3=CC=CC=C3N2CCCN)C
Summary of the method: as §1

[5] = compound: CC1=C(C=C(C=C1)NC(=O)C2=CC(=CC=C2)C(C)(C)C#N)NC3=CC4=C(C=C3)N=CN(C4=O)C
Summary of the method: as §1

[6] = compound: CC1=CC=C(C=C1)SC2=C3C=C(SC3=CN=C2)C(=O)N
Summary of the method: as §1

Nexturastat A = compound: CCCCN(Cc1ccc(C(=O)NO)cc1)C(=O)Nc1ccccc1 [Nexturastat A]
Summary of the method: as §1

vemurafenib = compound: CCCS(=O)(=O)Nc1ccc(F)c(C(=O)c2c[nH]c3ncc(-c4ccc(Cl)cc4)cc23)c1F [vemurafenib]
Summary of the method: as §1

[7] = compound: CCCS(=O)(=O)Nc1ccc(F)c(C(=O)c2c[nH]c3ncc(Cl)cc23)c1F
Summary of the method: as §1

givinostat = compound: CCN(CC)Cc1ccc2cc(COC(=O)Nc3ccc(C(=O)NO)cc3)ccc2c1 [givinostat]
Summary of the method: as §1

barasertib = compound: CCN(CCCOc1ccc2c(Nc3cc(CC(=O)Nc4cccc(F)c4)[nH]n3)ncnc2c1)CCOP(=O)(O)O [barasertib]
Summary of the method: as §1

IRAK-1-4 Inhibitor I = compound: C1COCCN1CCN2C3=CC=CC=C3N=C2NC(=O)C4=CC(=CC=C4)[N+](=O)[O-] [IRAK-1-4 Inhibitor I]
Summary of the method: as §1

pinometostat = compound: CC(C)N(C[C@H]1O[C@@H](n2cnc3c(N)ncnc32)[C@H](O)[C@@H]1O)[C@H]1C[C@@H](CCc2nc3cc(C(C)(C)C)ccc3[nH]2)C1 [pinometostat]
Summary of the method: as §1

[8] = compound: CC1=NC(=CC=C1)C2=C(N=C(N2)C(C)(C)C)C3=CC4=NC=CN=C4C=C3
Summary of the method: as §1

[9] = compound: CCCc1cc(C)[nH]c(=O)c1CNC(=O)c1cc(-c2ccnc(N3CCN(C)CC3)c2)cc2c1cnn2C(C)C
Summary of the method: as §1

ralimetinib = compound: CC(C)(C)Cn1c(N)nc2ccc(-c3[nH]c(C(C)(C)C)nc3-c3ccc(F)cc3)nc21 [ralimetinib]
Summary of the method: as §1

[10] = compound: CC(C)C[C@@H](C=O)NC(=O)[C@H](CC(C)C)NC(=O)[C@H](CC(C)C)NC(=O)OCc1ccccc1
Summary of the method: as §1

[11] = compound: CC1=C(C=C(C=C1)NC(=O)C2=CC(=CC=C2)N(C)C)NC(=O)C3=CC=C(C=C3)O
Summary of the method: as §1

[12] = compound: CC1=C(C(CC(=O)N1)C2=CC=C(C=C2)C(F)(F)F)C(=O)NC3=C(C=C4C(=C3)C=NN4)F
Summary of the method: as §1

Measured: log2 fold change

UBE2J2 isoform 3 (UniProt Q8N2K1)
Chain of UniProt Q8N2K1 (Q8N2K1 whole entry, looked up): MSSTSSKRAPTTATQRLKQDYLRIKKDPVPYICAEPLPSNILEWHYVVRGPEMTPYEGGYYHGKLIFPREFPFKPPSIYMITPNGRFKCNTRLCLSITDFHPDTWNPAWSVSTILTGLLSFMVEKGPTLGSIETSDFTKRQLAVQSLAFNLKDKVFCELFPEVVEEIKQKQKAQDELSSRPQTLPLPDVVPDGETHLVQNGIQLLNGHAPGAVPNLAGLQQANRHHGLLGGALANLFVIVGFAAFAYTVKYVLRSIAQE
inactive: ibrutinib 0.086 | [1] -0.017 | [2] -0.019 | [3] -0.185 | [4] 0.02 | [5] -0.085 | [6] 0.024 | Nexturastat A 0.028 | vemurafenib 0.214 | [7] -0.027 | givinostat 0.009 | barasertib 0.006

WARS1 (UniProt G3V5U1)
inactive: IRAK-1-4 Inhibitor I 0.01 | ibrutinib -0.158 | [2] 0.156 | pinometostat 0.031 | [5] -0.795 | [8] -0.638 | Nexturastat A 0.136 | [9] -0.118 | barasertib -0.007

TUBA4A (UniProt C9JJQ8)
inactive: IRAK-1-4 Inhibitor I -0.203 | ibrutinib -0.076 | pinometostat -0.121 | [4] -0.042 | [5] -0.019 | [6] 0.022 | [8] 0.138 | vemurafenib 0.053 | [7] -0.065 | barasertib 0.136

TRIM5 (UniProt Q9C035)
Chain of UniProt Q9C035 (Q9C035 whole entry, looked up): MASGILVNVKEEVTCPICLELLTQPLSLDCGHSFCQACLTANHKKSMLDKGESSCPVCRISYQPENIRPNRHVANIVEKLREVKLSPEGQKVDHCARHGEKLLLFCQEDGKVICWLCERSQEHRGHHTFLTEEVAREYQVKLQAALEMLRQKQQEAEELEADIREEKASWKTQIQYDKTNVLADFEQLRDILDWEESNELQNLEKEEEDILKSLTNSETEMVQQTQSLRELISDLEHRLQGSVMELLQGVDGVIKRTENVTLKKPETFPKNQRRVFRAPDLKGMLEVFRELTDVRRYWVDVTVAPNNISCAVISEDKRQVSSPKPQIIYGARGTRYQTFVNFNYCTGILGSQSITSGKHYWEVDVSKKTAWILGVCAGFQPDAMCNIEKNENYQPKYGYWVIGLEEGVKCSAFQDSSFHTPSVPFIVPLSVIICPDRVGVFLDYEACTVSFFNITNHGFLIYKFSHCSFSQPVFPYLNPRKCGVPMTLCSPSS
inactive: [1] 0 | ralimetinib 0.094 | [2] -0.045 | [3] -0.176 | [10] 0.391 | [4] 0.047 | [5] -0.063 | [11] -0.197 | Nexturastat A 0.033 | vemurafenib -0.044 | givinostat 0.119

USP48 (UniProt Q86UV5)
Chain of UniProt Q86UV5 (Q86UV5 whole entry, looked up): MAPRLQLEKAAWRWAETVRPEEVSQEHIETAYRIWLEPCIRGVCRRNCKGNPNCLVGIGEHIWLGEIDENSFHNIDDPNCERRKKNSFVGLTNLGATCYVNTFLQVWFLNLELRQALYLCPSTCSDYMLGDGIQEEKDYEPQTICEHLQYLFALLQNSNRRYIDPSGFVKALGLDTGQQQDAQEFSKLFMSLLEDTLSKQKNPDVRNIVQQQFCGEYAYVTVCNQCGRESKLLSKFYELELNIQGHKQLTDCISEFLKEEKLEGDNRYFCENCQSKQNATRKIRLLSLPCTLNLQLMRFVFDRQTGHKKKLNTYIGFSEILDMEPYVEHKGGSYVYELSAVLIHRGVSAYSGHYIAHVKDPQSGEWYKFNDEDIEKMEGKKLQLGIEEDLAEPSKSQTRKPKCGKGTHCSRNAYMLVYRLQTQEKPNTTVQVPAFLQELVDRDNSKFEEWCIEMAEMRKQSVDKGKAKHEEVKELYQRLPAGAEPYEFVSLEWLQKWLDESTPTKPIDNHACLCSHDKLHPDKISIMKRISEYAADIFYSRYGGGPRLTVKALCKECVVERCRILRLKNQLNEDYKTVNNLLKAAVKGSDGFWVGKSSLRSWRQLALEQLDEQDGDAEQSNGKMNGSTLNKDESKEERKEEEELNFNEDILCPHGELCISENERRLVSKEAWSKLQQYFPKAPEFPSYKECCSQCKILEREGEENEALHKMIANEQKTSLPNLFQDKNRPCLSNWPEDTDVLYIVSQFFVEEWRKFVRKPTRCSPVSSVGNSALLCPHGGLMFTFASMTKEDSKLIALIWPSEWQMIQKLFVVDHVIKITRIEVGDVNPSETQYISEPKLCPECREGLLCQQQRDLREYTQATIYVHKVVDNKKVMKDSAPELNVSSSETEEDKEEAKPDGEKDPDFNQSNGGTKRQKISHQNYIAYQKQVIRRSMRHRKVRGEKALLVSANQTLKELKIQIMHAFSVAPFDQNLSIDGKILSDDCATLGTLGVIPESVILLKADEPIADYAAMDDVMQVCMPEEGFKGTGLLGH
inactive: ibrutinib -0.07 | [3] -0.246 | [12] 0.05 | [5] -0.096 | [9] -0.232 | givinostat 0.237 | barasertib 0.252

UBXN8 (UniProt O00124)
Chain of UniProt O00124 (O00124 whole entry, looked up): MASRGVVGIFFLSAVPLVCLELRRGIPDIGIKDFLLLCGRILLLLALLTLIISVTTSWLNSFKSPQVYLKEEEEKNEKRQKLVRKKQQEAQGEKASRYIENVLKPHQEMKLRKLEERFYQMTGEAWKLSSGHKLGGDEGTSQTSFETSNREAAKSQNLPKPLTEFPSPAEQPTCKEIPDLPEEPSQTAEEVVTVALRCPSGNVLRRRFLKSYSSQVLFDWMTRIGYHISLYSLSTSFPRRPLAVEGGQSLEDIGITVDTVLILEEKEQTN
inactive: ibrutinib 0.077 | [1] 0.039 | ralimetinib 0.211 | [2] 0.138 | [10] -0.227 | [4] 0.259 | [5] -0.029 | [11] 0.169 | [6] 0.023 | Nexturastat A 0.334 | vemurafenib 0.089 | [7] -0.024 | barasertib -0.218

TUT4 (UniProt Q5TAX3)
Chain of UniProt Q5TAX3 (Q5TAX3 whole entry, looked up): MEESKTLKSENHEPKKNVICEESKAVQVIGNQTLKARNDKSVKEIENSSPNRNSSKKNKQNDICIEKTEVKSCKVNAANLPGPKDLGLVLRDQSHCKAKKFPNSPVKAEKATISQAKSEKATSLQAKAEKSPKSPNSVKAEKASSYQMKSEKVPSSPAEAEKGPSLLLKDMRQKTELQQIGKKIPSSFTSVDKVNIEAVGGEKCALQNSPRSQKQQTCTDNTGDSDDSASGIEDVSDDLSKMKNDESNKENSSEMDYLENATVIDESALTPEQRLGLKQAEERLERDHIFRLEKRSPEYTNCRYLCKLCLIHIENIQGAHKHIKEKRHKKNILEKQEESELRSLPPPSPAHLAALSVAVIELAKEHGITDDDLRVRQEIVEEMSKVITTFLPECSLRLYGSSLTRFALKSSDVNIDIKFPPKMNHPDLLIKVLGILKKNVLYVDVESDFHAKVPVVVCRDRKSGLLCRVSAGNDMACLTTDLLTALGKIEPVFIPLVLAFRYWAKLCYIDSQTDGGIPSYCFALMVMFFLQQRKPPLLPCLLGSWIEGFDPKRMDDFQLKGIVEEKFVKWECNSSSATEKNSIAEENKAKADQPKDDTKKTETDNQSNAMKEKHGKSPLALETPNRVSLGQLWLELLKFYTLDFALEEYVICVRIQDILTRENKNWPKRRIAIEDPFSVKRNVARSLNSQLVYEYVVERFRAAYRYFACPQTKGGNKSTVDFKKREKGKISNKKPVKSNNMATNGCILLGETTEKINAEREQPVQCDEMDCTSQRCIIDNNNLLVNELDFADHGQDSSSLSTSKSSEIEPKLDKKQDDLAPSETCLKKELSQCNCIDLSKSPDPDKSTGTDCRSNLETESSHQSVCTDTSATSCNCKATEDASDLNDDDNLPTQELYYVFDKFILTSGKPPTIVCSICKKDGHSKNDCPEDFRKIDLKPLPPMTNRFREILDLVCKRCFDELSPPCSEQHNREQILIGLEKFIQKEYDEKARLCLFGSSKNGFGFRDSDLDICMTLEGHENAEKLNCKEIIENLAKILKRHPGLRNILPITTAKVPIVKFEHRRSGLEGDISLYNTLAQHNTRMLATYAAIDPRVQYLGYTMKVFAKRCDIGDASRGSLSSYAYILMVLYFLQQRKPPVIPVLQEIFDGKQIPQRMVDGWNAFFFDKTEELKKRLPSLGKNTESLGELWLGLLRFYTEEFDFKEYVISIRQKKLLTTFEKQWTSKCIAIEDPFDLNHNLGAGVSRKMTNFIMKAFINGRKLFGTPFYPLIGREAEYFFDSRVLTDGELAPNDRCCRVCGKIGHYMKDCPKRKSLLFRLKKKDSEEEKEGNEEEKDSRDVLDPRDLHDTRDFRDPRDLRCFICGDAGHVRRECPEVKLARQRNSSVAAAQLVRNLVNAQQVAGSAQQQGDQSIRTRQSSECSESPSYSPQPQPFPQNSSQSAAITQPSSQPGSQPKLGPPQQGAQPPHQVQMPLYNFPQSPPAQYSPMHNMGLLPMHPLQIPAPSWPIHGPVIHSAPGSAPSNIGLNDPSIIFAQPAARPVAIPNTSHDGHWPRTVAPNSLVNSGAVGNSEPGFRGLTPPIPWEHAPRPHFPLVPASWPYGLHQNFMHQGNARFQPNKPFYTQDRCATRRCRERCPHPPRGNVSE
inactive: IRAK-1-4 Inhibitor I 0.078 | ibrutinib -0.029 | ralimetinib 0.07 | [2] 0 | [3] -0.219 | [10] 0.086 | pinometostat 0.059 | [12] 0.158 | [4] 0.104 | [5] -0.124 | [11] -0.106 | [6] -0.081 | [8] -0.121 | Nexturastat A 0.449 | vemurafenib -0.129 | [7] -0.008 | [9] -0.124 | givinostat 0.069 | barasertib 0.027

VDAC1 (UniProt P21796)
Chain of UniProt P21796 (P21796 whole entry, looked up): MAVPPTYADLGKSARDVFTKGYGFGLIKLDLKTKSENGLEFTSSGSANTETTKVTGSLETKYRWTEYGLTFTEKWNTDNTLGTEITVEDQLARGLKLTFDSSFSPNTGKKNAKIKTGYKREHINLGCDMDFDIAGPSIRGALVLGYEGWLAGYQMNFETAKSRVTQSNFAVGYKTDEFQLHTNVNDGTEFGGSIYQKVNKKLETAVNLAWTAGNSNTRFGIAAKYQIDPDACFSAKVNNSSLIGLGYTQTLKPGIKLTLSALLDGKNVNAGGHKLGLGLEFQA
inactive: IRAK-1-4 Inhibitor I 0.07 | [1] 0.02 | ralimetinib -0.035 | [2] 0.021 | [3] 0.058 | [10] -0.039 | pinometostat -0.032 | [12] -0.009 | [4] -0.016 | [5] -0.025 | [11] 0.02 | [6] 0.025 | [8] 0.012 | Nexturastat A -0.028 | vemurafenib 0.015 | [7] 0.018 | [9] -0.005 | givinostat -0.001 | barasertib -0.017

UBAP2L (UniProt F8W726)
inactive: ibrutinib 0.017 | [3] -0.002 | [12] 0.145 | [4] 0.136 | [6] -0.093 | [7] 0.004 | [9] 0.014 | givinostat -0.067 | barasertib -0.058

WARS1 (UniProt G3V339)
inactive: [2] 0.044 | Nexturastat A 0.188

UBE2D1 (UniProt P51668)
Chain of UniProt P51668 (P51668 whole entry, looked up): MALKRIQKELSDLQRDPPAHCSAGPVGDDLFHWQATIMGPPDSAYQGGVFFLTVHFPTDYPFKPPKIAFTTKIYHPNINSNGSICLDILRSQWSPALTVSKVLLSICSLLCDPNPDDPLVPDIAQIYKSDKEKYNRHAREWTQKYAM
inactive: ibrutinib 0.007 | [1] 0.005 | ralimetinib 0.003 | [3] -0.203 | [10] -0.058 | [12] 0.028 | [4] 0.117 | [5] -0.08 | [11] 0.029 | [6] 0.021 | vemurafenib 0.156 | [7] 0.097 | [9] -0.004 | givinostat -0.035 | barasertib 0.047

VDAC1 (UniProt C9JI87)
inactive: [1] -0.091 | ralimetinib -0.506 | [2] -0.052 | [3] 0.009 | [10] -0.013 | [12] 0.21 | [5] -0.03 | [11] -0.003 | [6] -0.034 | Nexturastat A -0.093 | [7] -0.134 | [9] -0.053 | givinostat -0.052 | barasertib 0.071

ULBP1 (UniProt Q9BZM6)
Chain of UniProt Q9BZM6 (Q9BZM6 whole entry, looked up): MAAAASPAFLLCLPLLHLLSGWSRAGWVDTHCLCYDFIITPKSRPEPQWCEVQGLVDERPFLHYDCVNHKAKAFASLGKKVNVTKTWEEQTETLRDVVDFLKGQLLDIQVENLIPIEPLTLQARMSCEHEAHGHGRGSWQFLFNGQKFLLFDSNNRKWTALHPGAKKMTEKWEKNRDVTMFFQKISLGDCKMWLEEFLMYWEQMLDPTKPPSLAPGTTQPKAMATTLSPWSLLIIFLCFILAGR
active: Nexturastat A 0.428
inactive: [1] -0.038 | ralimetinib -0.058 | [2] -0.132 | [3] 0.112 | [10] 0.006 | [4] 0.009 | [5] -0.088 | [11] 0.023 | [6] -0.014 | vemurafenib 0.051 | [7] 0.053 | [9] 0 | givinostat 0.028

UBXN10 (UniProt Q96LJ8)
Chain of UniProt Q96LJ8 (Q96LJ8 whole entry, looked up): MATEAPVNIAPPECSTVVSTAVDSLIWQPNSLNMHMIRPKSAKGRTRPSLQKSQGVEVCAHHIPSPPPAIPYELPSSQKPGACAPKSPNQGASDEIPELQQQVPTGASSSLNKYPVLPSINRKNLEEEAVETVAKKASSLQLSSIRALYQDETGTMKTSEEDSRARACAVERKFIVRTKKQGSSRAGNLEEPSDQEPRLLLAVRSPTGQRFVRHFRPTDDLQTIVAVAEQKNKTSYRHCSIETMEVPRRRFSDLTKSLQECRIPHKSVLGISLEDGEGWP
inactive: IRAK-1-4 Inhibitor I 0.027 | ibrutinib 0.054 | ralimetinib -0.045 | [2] -0.145 | [3] -0.017 | [10] 0.038 | pinometostat 0.058 | [12] 0.026 | [4] 0.085 | [5] 0.007 | [11] -0.026 | [6] -0.071 | [8] 0.037 | Nexturastat A 0.107 | vemurafenib -0.264 | [7] -0.024 | [9] -0.115 | givinostat 0.059 | barasertib -0.068

WARS1 (UniProt G3V3P2)
inactive: ibrutinib -0.036 | [5] -0.055 | barasertib -0.255
